The target in experiment [1] is Sphingosine kinase 1 (Homo sapiens) (UniProt Q9NYA1). As to conditions: at 1 µM.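 Note: mean SPHK1 inhibition value reported from the GSK PKIS kinase panel screen.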
Experiment [2] concerns the target T1, Sphingosine kinase 2 (Homo sapiens) (UniProt Q9NRA0).
T1 sequence (whole entry): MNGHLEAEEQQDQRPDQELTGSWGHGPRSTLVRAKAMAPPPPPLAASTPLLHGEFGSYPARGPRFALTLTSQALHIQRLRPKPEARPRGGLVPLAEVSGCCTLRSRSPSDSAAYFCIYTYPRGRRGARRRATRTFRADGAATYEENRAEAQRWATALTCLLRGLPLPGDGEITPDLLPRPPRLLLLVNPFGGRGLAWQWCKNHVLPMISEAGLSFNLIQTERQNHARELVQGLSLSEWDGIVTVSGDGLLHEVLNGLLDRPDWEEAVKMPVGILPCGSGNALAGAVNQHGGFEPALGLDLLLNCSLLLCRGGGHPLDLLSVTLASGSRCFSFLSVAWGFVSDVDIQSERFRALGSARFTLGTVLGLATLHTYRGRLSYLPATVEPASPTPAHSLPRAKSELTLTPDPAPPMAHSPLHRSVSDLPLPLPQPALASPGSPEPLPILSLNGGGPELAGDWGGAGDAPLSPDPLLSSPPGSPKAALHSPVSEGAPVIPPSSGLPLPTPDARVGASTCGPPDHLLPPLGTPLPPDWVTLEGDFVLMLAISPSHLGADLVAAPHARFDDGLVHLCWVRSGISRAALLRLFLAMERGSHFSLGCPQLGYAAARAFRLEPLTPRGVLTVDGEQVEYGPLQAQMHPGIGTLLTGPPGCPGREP
As to conditions: at 0.1 µM.

Experiment [3] addresses T1, Sphingosine kinase 2 (Homo sapiens). Conditions: at 1 µM.
In experiment [4] the target is Casein kinase II subunit alpha (Homo sapiens) (UniProt P68400). As to conditions: at 0.1 µM.
Experiment [5] has the same target. As to conditions: at 1 µM.
Experiment [6] concerns the target T2, Inhibitor of nuclear factor kappa-B kinase subunit alpha (Homo sapiens) (UniProt O15111).
T2 sequence (whole entry): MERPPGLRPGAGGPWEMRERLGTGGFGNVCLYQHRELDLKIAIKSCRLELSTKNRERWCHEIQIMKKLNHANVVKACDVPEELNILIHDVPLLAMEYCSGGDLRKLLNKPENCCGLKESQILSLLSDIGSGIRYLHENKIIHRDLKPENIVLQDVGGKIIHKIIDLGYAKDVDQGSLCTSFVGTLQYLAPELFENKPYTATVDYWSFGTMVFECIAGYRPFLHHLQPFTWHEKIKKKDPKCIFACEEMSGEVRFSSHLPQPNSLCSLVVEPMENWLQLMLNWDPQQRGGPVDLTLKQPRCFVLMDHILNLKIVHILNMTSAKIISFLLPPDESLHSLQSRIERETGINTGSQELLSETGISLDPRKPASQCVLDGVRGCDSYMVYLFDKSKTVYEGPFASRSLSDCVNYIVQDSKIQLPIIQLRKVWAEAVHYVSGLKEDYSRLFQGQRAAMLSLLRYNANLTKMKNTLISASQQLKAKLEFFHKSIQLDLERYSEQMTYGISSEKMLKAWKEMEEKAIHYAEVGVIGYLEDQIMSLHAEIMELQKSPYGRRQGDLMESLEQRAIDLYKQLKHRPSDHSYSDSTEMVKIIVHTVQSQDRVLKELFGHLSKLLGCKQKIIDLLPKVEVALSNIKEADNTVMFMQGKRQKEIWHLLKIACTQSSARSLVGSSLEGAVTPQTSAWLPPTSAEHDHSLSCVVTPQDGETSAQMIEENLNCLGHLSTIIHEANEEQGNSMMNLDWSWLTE
Conditions: at 0.1 µM.

In experiment [7] the target is T2, Inhibitor of nuclear factor kappa-B kinase subunit alpha (Homo sapiens). Conditions: at 1 µM.
Experiment [8] deals with T3, Inhibitor of nuclear factor kappa-B kinase subunit beta (Homo sapiens) (UniProt O14920).
T3 sequence (whole entry): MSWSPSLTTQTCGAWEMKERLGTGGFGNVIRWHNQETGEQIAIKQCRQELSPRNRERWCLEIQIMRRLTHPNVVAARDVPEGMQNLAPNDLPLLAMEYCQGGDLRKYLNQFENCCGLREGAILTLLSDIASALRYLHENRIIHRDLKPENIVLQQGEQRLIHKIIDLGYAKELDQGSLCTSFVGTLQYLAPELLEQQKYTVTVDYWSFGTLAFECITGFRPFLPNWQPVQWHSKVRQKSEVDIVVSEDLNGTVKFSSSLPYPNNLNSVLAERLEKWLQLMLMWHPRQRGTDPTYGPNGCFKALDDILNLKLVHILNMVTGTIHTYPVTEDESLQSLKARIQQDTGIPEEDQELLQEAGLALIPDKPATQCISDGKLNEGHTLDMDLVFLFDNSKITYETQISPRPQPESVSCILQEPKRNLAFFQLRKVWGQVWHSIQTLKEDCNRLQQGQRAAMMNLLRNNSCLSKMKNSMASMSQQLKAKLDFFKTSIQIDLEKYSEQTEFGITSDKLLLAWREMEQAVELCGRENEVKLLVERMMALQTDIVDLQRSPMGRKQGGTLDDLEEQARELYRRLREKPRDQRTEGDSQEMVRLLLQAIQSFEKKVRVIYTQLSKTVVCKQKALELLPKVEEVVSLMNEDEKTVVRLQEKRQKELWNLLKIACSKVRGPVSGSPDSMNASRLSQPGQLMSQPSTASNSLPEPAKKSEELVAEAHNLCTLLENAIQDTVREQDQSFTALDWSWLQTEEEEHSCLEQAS
Conditions: at 0.1 µM.

Experiment [9] deals with T3, Inhibitor of nuclear factor kappa-B kinase subunit beta (Homo sapiens). As to conditions: at 1 µM.
Experiment [10] addresses T4, Inhibitor of nuclear factor kappa-B kinase subunit epsilon (Homo sapiens) (UniProt Q14164).
T4 sequence (whole entry): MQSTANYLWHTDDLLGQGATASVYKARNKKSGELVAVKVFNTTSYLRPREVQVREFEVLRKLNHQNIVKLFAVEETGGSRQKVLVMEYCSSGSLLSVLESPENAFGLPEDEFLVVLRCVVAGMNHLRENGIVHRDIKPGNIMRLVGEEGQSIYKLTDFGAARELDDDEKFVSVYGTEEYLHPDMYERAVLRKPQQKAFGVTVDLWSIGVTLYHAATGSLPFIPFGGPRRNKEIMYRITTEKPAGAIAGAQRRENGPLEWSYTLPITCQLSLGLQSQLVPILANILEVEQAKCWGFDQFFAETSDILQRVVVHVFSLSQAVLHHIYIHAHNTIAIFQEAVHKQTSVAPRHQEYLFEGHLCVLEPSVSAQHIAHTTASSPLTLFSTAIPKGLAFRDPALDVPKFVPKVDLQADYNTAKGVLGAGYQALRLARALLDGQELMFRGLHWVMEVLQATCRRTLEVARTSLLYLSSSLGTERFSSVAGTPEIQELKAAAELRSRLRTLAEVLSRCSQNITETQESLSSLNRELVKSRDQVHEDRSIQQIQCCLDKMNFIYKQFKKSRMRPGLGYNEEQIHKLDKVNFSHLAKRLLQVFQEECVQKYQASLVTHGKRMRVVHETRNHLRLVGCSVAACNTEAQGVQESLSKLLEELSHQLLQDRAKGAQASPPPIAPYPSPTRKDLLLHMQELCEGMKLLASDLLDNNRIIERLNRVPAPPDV
Conditions: at 0.1 µM.

Results on 9 compounds are retold here after ChEMBL document CHEMBL1961873, “Compounds: GSK PKIS; Assays: Nanosyn kinase panel” (2012).

A word on the inhibition: it is the drop in the measured response relative to a control, in per cent.

Chain of Sphingosine kinase 1 (Homo sapiens) (Q9NYA1 whole entry): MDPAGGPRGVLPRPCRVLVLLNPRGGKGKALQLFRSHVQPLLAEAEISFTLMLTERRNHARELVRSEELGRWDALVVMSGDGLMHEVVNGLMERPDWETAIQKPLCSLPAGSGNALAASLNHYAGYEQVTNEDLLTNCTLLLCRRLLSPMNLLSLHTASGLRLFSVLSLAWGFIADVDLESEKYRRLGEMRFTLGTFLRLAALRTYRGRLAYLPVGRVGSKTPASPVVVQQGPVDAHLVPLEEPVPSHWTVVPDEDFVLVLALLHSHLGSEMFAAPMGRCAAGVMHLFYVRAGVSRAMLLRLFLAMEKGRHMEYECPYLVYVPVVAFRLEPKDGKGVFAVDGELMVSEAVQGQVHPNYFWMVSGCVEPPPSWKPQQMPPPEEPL
Chain of Casein kinase II subunit alpha (Homo sapiens) (P68400 whole entry, looked up): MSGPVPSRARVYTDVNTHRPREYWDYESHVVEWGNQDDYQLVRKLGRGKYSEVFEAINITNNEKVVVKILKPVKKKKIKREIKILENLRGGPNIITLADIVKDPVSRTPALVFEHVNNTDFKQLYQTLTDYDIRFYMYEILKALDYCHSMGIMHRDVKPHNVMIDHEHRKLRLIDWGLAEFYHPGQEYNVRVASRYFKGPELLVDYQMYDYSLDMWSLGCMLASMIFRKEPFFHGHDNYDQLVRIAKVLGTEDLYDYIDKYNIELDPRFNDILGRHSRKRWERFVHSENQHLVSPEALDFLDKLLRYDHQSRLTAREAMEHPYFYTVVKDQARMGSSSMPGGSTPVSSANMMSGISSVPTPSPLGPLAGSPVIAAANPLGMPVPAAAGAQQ

Take `CN(C)C(=O)O[C@@H]1CN[C@@H](C#Cc2cc3ncnc(Nc4ccc(OCc5cccc(F)c5)c(Cl)c4)c3s2)C1`: the inhibition in [1] was -1.68%; in [2], 0%; in [3], 0%; in experiment [4], -1.08%; in [5] it was -1.78%; in [6] it was 6.13%. Besides, the inhibition is -0.14% in experiment [7], 4.79% in experiment [8], 2.73% in experiment [9] and 0.34% in experiment [10].
As to `COc1cccc(-n2ncc3c(N/N=C/c4ccc(C)cc4)ncnc32)c1`, the inhibition in experiment [1] was 1.5%; in [2] it was 0.29%; in experiment [3], -0.22%; in experiment [4] it was -0.43%; in experiment [5] it was 23.1%; in experiment [6], 12%. The inhibition in experiment [7] came out at 9.99%; in experiment [8] it was 6.84%; in experiment [9] it was 9.36%; in experiment [10] it was 5.66%.
For `COc1cc2ncnc(Nc3ccc4c(cnn4Cc4ccccc4)c3)c2cc1OC`, the inhibition in experiment [1] is 2.19%; in [2], 0.07%; in experiment [3], 0.14%; in experiment [4], -5.08%; in experiment [5], 4.31%; in experiment [6], 2.23%. Also, the inhibition in experiment [7] came to 8.23%; in [8], 3.63%; in experiment [9], 3.81%; in experiment [10], 2.69%.
As to `CN1CCN(C(=O)c2ccc(NC(=O)Nc3ccc(N(C)c4ccnc(Nc5ccc(CS(C)(=O)=O)cc5)n4)cc3)cc2)CC1`, the inhibition in [1] was 2.73%; in experiment [2] it was 0%; in experiment [3], -0.74%; in experiment [4], 7.1%; in [5] it was 2.55%; in experiment [6], 3.61%. Further, the inhibition in experiment [7] was determined as 9.53%; in [8], 3.95%; in experiment [9], 5.76%; in experiment [10], 4.12%.
In the case of `OCc1ccc(-c2nc(-c3ccccn3)c(-c3ccc4c(c3)OCO4)[nH]2)cc1`, the inhibition in experiment [1] was -4.68%; in [2] it was -0.11%; in experiment [3], 0.5%; in experiment [4], 2.74%; in experiment [5], -0.37%; in experiment [6], 6.97%. The inhibition in [7] is 8.08%; in [8], 5.29%; in experiment [9], 4.72%; in experiment [10], 4.91%.
Turning to `O=S(=O)(CCOCc1ccc(-c2ccc3ncnc(Nc4ccc(OCc5cccc(F)c5)c(Cl)c4)c3c2)o1)c1ccccc1`, the inhibition is 1.2% in experiment [1]; 0.14% in experiment [2]; 14.2% in [3]; 1.35% in [4]; 4.52% in experiment [5]; 1.54% in [6]. For the same compound, the inhibition is 4.26% in experiment [7], -0.1% in experiment [8], 0.7% in experiment [9] and 1.59% in experiment [10].
Regarding `COc1cccc(-n2ncc3c(N/N=C/c4ccc(S(C)(=O)=O)cc4)ncnc32)c1`, the inhibition is 10.4% in experiment [1]; 2.7% in [2]; -2.05% in [3]; 23.1% in [4]; 39.1% in experiment [5]; -1.85% in experiment [6]. In addition, the inhibition is -0.62% in experiment [7], -1.48% in experiment [8], -0.15% in experiment [9] and 1.8% in experiment [10].
For the compound `[O-][S+]1CCN(Cc2ccc(-c3ccc4ncnc(Nc5ccc(OCc6ccccc6)c(Cl)c5)c4c3)o2)CC1`, the inhibition in experiment [1] came to 0.98%; in [2], 0.01%; in [3], 2.21%; in [4], 3.5%; in experiment [5] it was 2.9%; in [6], 2.69%. The inhibition in experiment [7] is -1.63%; in experiment [8] it was 2.83%; in [9], 1.96%; in experiment [10] it was 1.93%.
For the compound `COc1cc(Nc2nccc(-c3cnn4ncccc34)n2)cc(OC)c1`, the inhibition was found to be 0.57% in experiment [1]; 0% in experiment [2]; 0.21% in experiment [3]; 8.84% in experiment [4]; 42.7% in [5]; 17.4% in [6]. Besides, the inhibition is 71.4% in experiment [7], 5.71% in [8], 24.5% in experiment [9] and 5.75% in experiment [10].
